PubChem BioAssay (Tox21)
“And” between values parts separate entries of the source, which are not always exact repeats. Equal values may be shown once. Inconclusive results are not listed. Entries that show only a call come without a potency. More than one record can exist for a structure, and the calls need not agree. The source made the active and inactive calls. Unless noted, calls come from the whole dose curve.

What was measured:
[1] = qHTS assay to identify small molecule agonists of the vitamin D receptor (VDR) signaling pathway - cell viability counter screen (AID 743224; active = well fitted curve in the direction sought with a large enough effect in the repeat runs; an effect the other way counts as inactive or inconclusive; note: nearly all actives have a fitted effect of over 50% in size; note: potency is the fitted concentration of half-maximal effect)
Summary of the method: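 Compounds were pin-transferred onto VDR-bla cells plated 4 h earlier; following 16 h incubation at 37C, cell viability was quantified by CellTiter-Glo luminescence after 30 min at room temperature.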

[2] = qHTS assay to identify small molecule antagonists of the vitamin D receptor (VDR) signaling pathway - cell viability counter screen (AID 743225; active = well fitted curve in the direction sought with a large enough effect in the repeat runs; an effect the other way counts as inactive or inconclusive; note: nearly all actives have a fitted effect of over 50% in size; note: potency is the fitted concentration of half-maximal effect)
Summary of the method: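 VDR-bla HEK 293T cells, 4 h pre-incubation at 37C, then compound plus 1-alpha,25-dihydroxyvitamin D3 (3 nM final) for 16 h. After the beta-lactamase FRET read, CellTiter-Glo was added to the same wells; luminescence after 30 min at room temperature.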

[3] = qHTS assay to identify small molecule agonists of the NFkB signaling pathway - cell viability counter screen (AID 1159515); note: nearly all actives have a fitted effect of over 55% in size; note: potency is the fitted concentration of half-maximal effect
Summary of the method: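 Parallel cytotoxicity counter screen in ME-180 cells carrying an NFkB-response-element beta-lactamase reporter, 2,000 cells/well. Compound exposure lasted 5 hr at 37 C, 5% CO2. Cell viability was quantified by CellTiter-Glo luminescence.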

[4] = qHTS assay to identify small molecule agonists of the endoplasmic reticulum stress response signaling pathway (AID 1159516; active = well fitted activation curve with a large enough effect in the signal ratio in the repeat runs, not every such curve was filed as active; the % refers to the signal ratio)
Summary of the method: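 Using a HeLa line with an ESRE-driven beta-lactamase gene, agonist activity was measured by FRET substrate fluorescence (460 and 530 nm emission) after cells were treated with compounds for 5 hr at 37 C and 5% CO2.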

[5] = qHTS assay to identify small molecule agonists of the endoplasmic reticulum stress response signaling pathway - cell viability counter screen (AID 1159517); note: nearly all actives have a fitted effect of over 50% in size; note: potency is the fitted concentration of half-maximal effect
Summary of the method: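 In parallel with the ESRE reporter read, cytotoxicity was scored by CellTiter-Glo luminescence (30 min, room temperature) on HeLa ESRE-bla cells dosed for 5 hr.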

[6] = qHTS assay to identify small molecule antagonists of the retinoid-related orphan receptor gamma (ROR-gamma) signaling pathway - cell viability counter screen (AID 1159520; active = well fitted curve in the direction sought with a large enough effect in the repeat runs; an effect the other way counts as inactive or inconclusive; note: nearly all actives have a fitted effect of over 50% in size; note: potency is the fitted concentration of half-maximal effect)
Summary of the method: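 Tet-on ROR gamma CHO cells were given compounds for 2 hr, then doxycycline hyclate at 1 uM final, and incubated 16 hr at 37 C. Viability was measured as ATP content by CellTiter-Glo luminescence.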

[7] = biological target: Nuclear receptor ROR-gamma (Homo sapiens) (UniProt P51449); assay: qHTS assay to identify small molecule antagonists of the retinoid-related orphan receptor gamma (ROR-gamma) signaling pathway (AID 1159521; active = well fitted curve in the direction sought with a large enough effect in the repeat runs; an effect the other way counts as inactive or inconclusive; note: nearly all actives have a fitted effect of over 50% in size; note: potency is the fitted concentration of half-maximal effect)
Summary of the method: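 Tet-on RORγ CHO cells carrying a ROR response element–luciferase reporter were pretreated with compounds for 2 h, then induced with 1 uM (final) doxycycline hyclate for 16 h at 37 C. Antagonism was read as decreased ONE-Glo luminescence.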

[8] = qHTS assay to identify small molecule agonists of the AP-1 signaling pathway - cell viability counter screen (AID 1159525); note: nearly all actives have a fitted effect of over 55% in size; note: potency is the fitted concentration of half-maximal effect
Summary of the method: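 Same-well cytotoxicity counter screen of the Tox21 10K library in ME-180 cells. The readout is ATP-dependent luminescence after 5 h compound treatment. Data are normalised to DMSO and tetra n-octyl ammonium bromide controls.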

[9] = qHTS assay to identify small molecule agonists of the AP-1 signaling pathway (AID 1159526); note: potency is the fitted concentration of half-maximal effect
[10] = biological target: Retinoic acid receptor RXR-alpha (Homo sapiens) (UniProt P19793); assay: qHTS assay to identify small molecule agonists of the RXR signaling pathway (AID 1159527); note: nearly all actives have a fitted effect of over 35% in size; note: potency is the fitted concentration of half-maximal effect
Sequence of Retinoic acid receptor RXR-alpha (Homo sapiens) (P19793 whole entry, looked up): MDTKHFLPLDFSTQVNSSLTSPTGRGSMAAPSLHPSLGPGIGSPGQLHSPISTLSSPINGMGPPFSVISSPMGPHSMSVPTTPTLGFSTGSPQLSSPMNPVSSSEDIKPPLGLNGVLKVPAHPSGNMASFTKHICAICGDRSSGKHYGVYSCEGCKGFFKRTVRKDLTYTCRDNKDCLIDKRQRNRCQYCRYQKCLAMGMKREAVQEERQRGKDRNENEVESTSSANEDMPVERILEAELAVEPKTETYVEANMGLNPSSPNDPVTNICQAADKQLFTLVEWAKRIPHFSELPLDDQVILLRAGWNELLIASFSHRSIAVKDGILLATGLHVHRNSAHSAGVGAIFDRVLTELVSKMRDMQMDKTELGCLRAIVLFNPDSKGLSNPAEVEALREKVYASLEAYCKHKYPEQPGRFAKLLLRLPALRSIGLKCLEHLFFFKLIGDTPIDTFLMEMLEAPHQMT
Summary of the method: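 GeneBLAzer RXR-alpha-UAS-bla HEK 293T cells in medium with 2% charcoal-stripped FBS, pre-incubated 5 hr at 37 C, then exposed to compounds 16 hr. Beta-lactamase reporter read by FRET substrate, 2 hr room temperature, 460/530 nm emission.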

| SMILES | Potency [1] | Potency [2] | Potency [3] | Potency [4] | Potency [5] | Potency [6] | Potency [7] | Potency [8] | Potency [9] | Potency [10] | activity, negative = cytotoxicity [6] |
| --- | --- | --- | --- | --- | --- | --- | --- | --- | --- | --- | --- |
| Cc1cccc(Nc2ccccc2C(=O)O)c1C | inactive | inactive | inactive | inactive | inactive | inactive | inactive | inactive | inactive | inactive | – |
| O=C(O)CCCCCCCCCCCC(=O)O | inactive | inactive | inactive | inactive | inactive | inactive | – | inactive | inactive | inactive | – |
| Cc1ccc(S(=O)(=O)NCl)cc1 | inactive | inactive | inactive | inactive | inactive | inactive | inactive | inactive | inactive | inactive | – |
| CCCCCCCC/C=C\CCCCCCCC(=O)O | – | inactive | inactive | inactive | inactive | inactive | inactive | inactive | inactive | inactive | – |
| CCO[Si](CCCNC(N)=O)(OCC)OCC | inactive | inactive | inactive | inactive | inactive | inactive | inactive | inactive | inactive | inactive | – |
| O=C1OC2(c3ccccc31)c1cc(I)c(O)c(I)c1Oc1c2cc(I)c(O)c1I | inactive and 26.5 µM (active) | inactive | inactive | inactive | inactive | inactive | 48.7 µM (active) and inactive | inactive | inactive and 29.8 µM (active) | inactive | – |
| Nc1ccc2c(O)cc(S(=O)(=O)O)cc2c1 | inactive | inactive | inactive | inactive | inactive | inactive | 9.7 µM (active) and 5.45 µM (active) | – | – | inactive | – |
| O=[Se](O)O | inactive | inactive | inactive | inactive | inactive | 54.5 µM (active) | 1.65 µM (active) | inactive | inactive and 5.28 µM (active) | – | -10.3% [at 19 µM] (inactive) |
| CC(C)(Oc1ccc(Cl)cc1)C(=O)O | inactive | inactive | inactive | inactive | inactive | inactive | – | inactive | inactive | inactive | – |
| C[C@]12CC[C@@H]3c4ccc(O)cc4CC[C@H]3[C@@H]1CC[C@@H]2O | – | inactive | inactive | inactive | inactive | inactive | 27.3 µM (active) | inactive | inactive | – | – |
| C/C=C/C(=O)N(CC)c1ccccc1C | inactive | inactive | inactive | inactive | inactive | inactive | inactive | – | inactive | inactive | – |
| CCC(Cc1c(I)cc(I)c(N)c1I)C(=O)O (configuration not stated) | inactive | inactive | inactive | inactive | inactive | inactive | inactive | inactive | – | inactive | – |
| Cc1ccc(N)c([N+](=O)[O-])c1 | inactive | inactive | inactive | inactive | inactive | inactive | inactive | inactive | inactive | inactive | – |
| CN1CCOCC1 | inactive | inactive | inactive | inactive | inactive | inactive | inactive | inactive | inactive | inactive | – |
| CNC[C@H](O)c1ccc(O)c(O)c1 | – | inactive | inactive | inactive | inactive | inactive | inactive | – | inactive | inactive | – |
| C=C[C@@]1(C)CC(=O)[C@]2(O)[C@@]3(C)[C@@H](O)CCC(C)(C)[C@@H]3[C@H](O)[C@H](OC(C)=O)[C@@]2(C)O1 | inactive | – | 24.5 µM (active) and 21.3 µM (active) | inactive | 21.9 µM (active) and 21.3 µM (active) | inactive | – | 21.9 µM (active) and 21.3 µM (active) | inactive | 12.3 µM (active) | – |
| C=C[C@H]1CN2CC[C@H]1C[C@H]2[C@H](O)c1ccnc2ccc(OC)cc12 | – | – | inactive | inactive | inactive | inactive | – | inactive | inactive | inactive | – |
| CCC/C=C/C=O | inactive | inactive | inactive | inactive | inactive | inactive | inactive | – | inactive | inactive | – |
| CC(C)[N+](C)(CCOC(=O)C1c2ccccc2Oc2ccccc21)C(C)C | inactive | inactive | inactive | inactive | inactive | inactive | inactive | – | inactive | – | – |
| COc1ccc(C(=O)c2ccccc2O)c(O)c1 | inactive | inactive | inactive | inactive | inactive | inactive | – | inactive | inactive | inactive | – |
| c1ccc2ncccc2c1 | inactive | inactive | inactive | inactive | inactive | inactive | – | inactive | inactive | inactive | – |
| C=CCOC(=O)C(=C)C | inactive | inactive | inactive | inactive | inactive | inactive | inactive | inactive | inactive | inactive | – |
| CCCCCCC(C)O (configuration not stated) | inactive | inactive | inactive | inactive | inactive | inactive | inactive | – | inactive | 17.7 µM (active) and inactive | – |
| FC(F)(F)C(Cl)Br (configuration not stated) | inactive | inactive | inactive | inactive | inactive | inactive | – | inactive | inactive | inactive | – |
| CCCN1C=CN(C)C1 | inactive | inactive | inactive | inactive | inactive | inactive | – | inactive | inactive | inactive | – |

| SMILES | Potency [1] | Potency [2] | Potency [3] | Potency [4] | Potency [5] | Potency [6] | Potency [7] | Potency [8] | Potency [9] | Potency [10] | activity, negative = cytotoxicity [6] |
| --- | --- | --- | --- | --- | --- | --- | --- | --- | --- | --- | --- |
| COc1ccc2nc(N)sc2c1 | – | inactive | inactive | inactive | inactive | inactive | inactive | – | inactive | – | – |
| C[N+](C)(C)CCO | inactive | inactive | inactive | inactive | inactive | inactive | inactive | – | inactive | inactive | – |
| Nc1cc(Cl)c(N)c(Cl)c1 | – | inactive | inactive | inactive | inactive | inactive | inactive | inactive | inactive | inactive | – |
| NC[C@H](O)c1ccc(O)c(O)c1 | inactive | inactive | inactive | inactive | inactive | inactive | – | inactive | inactive | inactive | – |
| Cc1ccc(C(C)(C)C)cc1 | – | inactive | inactive | inactive | inactive | inactive | inactive | inactive | inactive | inactive | – |
| CCCCCCCCCCC(CO)CCCCCCCC (configuration not stated) | inactive | inactive | inactive | inactive | inactive | inactive | – | inactive | inactive | inactive | – |
| O=Cc1ccccc1C=O | inactive | 21.9 µM (active) and inactive | inactive | inactive | inactive | 7.7 µM (active) and inactive | 17.2 µM (active) and inactive | inactive | inactive | inactive | – |
| CC(C)=CCO | – | inactive | inactive | inactive | inactive | inactive | inactive | – | inactive | inactive | – |
| OC[C@@H](O)[C@@H](O[C@@H]1O[C@H](CO)[C@H](O)[C@H](O)[C@H]1O)[C@H](O)[C@@H](O)CO | inactive | inactive | inactive | inactive | inactive | inactive | – | inactive | inactive | inactive | – |
| Cc1ccc([N+](=O)[O-])c(C)c1 | inactive | inactive | inactive | inactive | inactive | inactive | – | 12.3 µM (active) and inactive | inactive | inactive | – |
| NCCN | inactive | inactive | inactive | inactive | inactive | inactive | – | inactive | inactive | inactive | – |
| CN(Cc1cnc2nc(N)nc(N)c2n1)c1ccc(C(=O)N[C@@H](CCC(=O)O)C(=O)O)cc1 | 30.9 nM (active) and 188 nM (active) | 213 nM (active) | inactive | inactive | inactive | inactive | inactive | inactive | inactive | – | – |
| C=CCCCCCCCCCC | inactive | inactive | inactive | inactive | inactive | inactive | – | inactive | inactive | inactive | – |
| O=C(CCCN1CCC(O)(c2ccc(Cl)cc2)CC1)c1ccc(F)cc1 | inactive | inactive | inactive | inactive | inactive | 54.5 µM (active) and inactive | inactive | inactive | inactive | – | – |
| O=C(O)c1cc(=O)[nH]c(=O)[nH]1 | – | inactive | inactive | inactive | inactive | inactive | – | – | inactive | inactive | – |
| C=CN1CCCC1=O | inactive | inactive | inactive | inactive | inactive | inactive | – | – | inactive | inactive | – |
| NCCOCCO | – | inactive | inactive | inactive | inactive | inactive | – | inactive | inactive | inactive | – |
| Cc1ccc2c(c1)C(=O)OC2=O | – | inactive | inactive | inactive | inactive | inactive | – | – | inactive | inactive | – |
| O=S1(=O)CCCO1 | – | inactive | inactive | inactive | inactive | inactive | – | – | inactive | inactive | – |
| Nc1ccc(O)c(N)c1 | – | inactive | inactive | inactive | inactive and 54.9 µM (active) | inactive | – | – | inactive | inactive | – |
| CCCCCCCCCCCCCO | – | inactive | inactive | inactive | inactive | inactive | – | inactive | inactive | inactive | – |
| c1ccc2c(c1)ccc1ncccc12 | inactive | inactive | inactive | inactive | inactive | inactive | – | – | inactive | – | – |
| OCCNCCO | inactive | inactive | inactive | inactive | inactive | inactive | – | – | inactive | – | – |
| Clc1ccc(Sc2cc(Cl)c(Cl)cc2Cl)cc1 | – | – | inactive | inactive | inactive | inactive | – | – | inactive | inactive | – |
